Data from article PMC4552634, “A New Set of Chemical Starting Points with Plasmodium falciparum Transmission-Blocking Potential for Antimalarial Drug Discovery” (PLoS ONE, 2015).
Hit rate of the full screen: of about 13,000 compounds, about 3,200 (25%) showed an effect of 50% or more. The list shows a part of the results.

The compounds below were run on P. falciparum stage V gametocytes. Details: 48 h, 5 µM; inhibitor.
Parameters: BacTiter-Glo ATP luminescence viability of purified stage V gametocytes in 384-well plates, per cent inhibition versus DMSO

| Structure (SMILES) | % Inhibition [%] |
| --- | --- |
| COc1nc(-n2ccc(=N)cc2)nc2ccccc12 [TCMDC-131303] | 8.489 |
| O=C(Nc1cccc(C(F)(F)F)c1)c1ccc(S(=O)(=O)NC2CCN(CC3CCCCC3)CC2)cc1 [TCMDC-132773] | 84.32 |
| CCOc1ccc2nc(C)cc(NN=Cc3ccccc3)c2c1 [TCMDC-142094] | -27.91 |
| COc1ccc2nccc(N(C)CC3(O)CCN(CCc4ccc5c(c4)OCCO5)CC3)c2n1 [TCMDC-141473] | 35.78 |
| Cc1ccc(N(CCC(=N)N)Cc2ccccc2)cc1 [TCMDC-132096] | 26.05 |
| CC(C)COc1ccc(Cl)cc1Cc1nc(-c2nc3c(CN4CCN(C)CC4)cccc3[nH]2)cs1 [TCMDC-132173] | 82.6 |
| O=C(Nc1ccc2oc(-c3ccc(Cl)cc3Cl)nc2c1)c1ccc([N+](=O)[O-])o1 [TCMDC-123753] | 49.41 |
| O=C(Nc1ccc(-c2cccc(-c3nc4ccc(C(F)(F)F)cc4[nH]3)c2)cc1)Nc1ccc(F)c(F)c1F [TCMDC-133228] | -36.32 |
| CC(C)c1cccc(OCC2CCN(c3ncc(C(=O)Nc4ccccc4)cc3Cl)CC2)c1 [TCMDC-134262] | 5.5 |
| COc1ccc2nccc([C@@H](O)CN3CCC(NC(=O)COc4nc(SCc5ccc(F)cc5)nc5c4CCC5)CC3)c2c1 [TCMDC-141132] | -0.4192 |
| COCCCNC(=S)NN=C(C)c1ccccn1 [TCMDC-137907] | 93.04 |
| CN(C)Cc1c(O)ccc2oc(Cc3ccccc3)cc12 [TCMDC-125816] | 62.06 |
| O=C1COc2cc(Cl)c(CNC3CCN(CCc4ccnc5c(F)cc(F)cc45)CC3)nc2N1 [TCMDC-141732] | -3.632 |
| Cc1cccc(-c2cccc3c(NC(=O)N4CCc5cc6nccc(N7CCN8CCC[C@H]8C7)c6cc54)cccc23)n1 [TCMDC-140053] | -32.82 |
| N=C(N)c1ccc2nc(SCc3ccccc3)[nH]c2c1 [TCMDC-131872] | 24.07 |
| CC(=O)Oc1c(C2CCN(CCCCNC(=O)c3ccc(-c4ccc(C#N)cc4)cc3)CC2)ccc2c1CCCC2 [TCMDC-138650] | -28.73 |
| Cc1cc(N2CCCC2=O)ccc1-c1ccc(C(=O)N2CCC(Oc3cccc(Cl)c3)CC2)cc1 [TCMDC-136525] | -32.31 |
| CC[C@]1(C)C[C@@H](NC(=O)NC(=O)c2ccc(OC)cc2)[C@]2(C)[C@H](C)CC[C@]3(CCC(=O)[C@H]32)[C@@H](C)[C@@H]1OC(=O)NC(=O)c1ccc(OC)cc1 [TCMDC-139025] | 34.49 |
| CCc1c(CCNCCCCCCNCCc2ccc(Br)cc2)ccc(O)c1O [TCMDC-132044] | 115.9 |
| CCCc1cc(OC)c(C[C@H]2c3cc(O)c(Cl)cc3CCN2C)cc1OC [TCMDC-137779] | 20.32 |
| CC(=O)Nc1ccc(NC(=O)c2cc(-c3cc(Cl)ccc3O)n[nH]2)cc1 [TCMDC-125476] | 83.42 |
| NS(=O)(=O)c1cccc(Nc2nccc(-c3cnn4ncccc34)n2)c1 [TCMDC-138919] | -22.3 |
| Cc1cccc(CN2CCCN(Cc3ccc(C(=O)Nc4ccc(Cl)cc4)cc3)CC2)c1 [TCMDC-136407] | 32.89 |
| N#Cc1cccc(C(O)C2CN(CCC3CCCCC3)CCC2(O)c2ccccc2)c1 (centres unmarked) [TCMDC-131999] | -28.27 |

| Structure (SMILES) | % Inhibition [%] |
| --- | --- |
| Cc1cc(C(=O)Nc2ccc3c(ccn3C3CCCN(Cc4ccc(C(F)(F)F)cc4F)CC3)c2)no1 (stereo not drawn) [TCMDC-135088] | 41.42 |
| COc1cccc(-c2cccc(-c3ccc(NC(=O)c4ccc([N+](=O)[O-])o4)cc3)n2)c1 [TCMDC-124806] | 99.55 |
| Cc1[nH]c2ccc(-c3ccc(OC(F)(F)F)cc3)cc2c(=O)c1C#N [TCMDC-136129] | 23.98 |
| CCc1ccc(CN2CCC(CNC(=O)c3cc(-c4ccccc4F)cs3)C2)cc1 (centres unmarked) [TCMDC-134431] | 96.16 |
| CCC(CC)C(CC(=O)NC(C)(C)CCc1ccccc1OC)Nc1ccc(C#N)c2ccccc12 (centres unmarked) [TCMDC-132308] | 3.423 |
| Nc1nc(N)c2cc(S(=O)(=O)c3ccc4ccccc4c3)ccc2n1 [TCMDC-137192] | 3.776 |
| COc1ccc(CNCc2ccccc2)cc1-c1ccc(S(=O)(=O)NCCN2CCCC2)c(F)c1 [TCMDC-132265] | 101.3 |
| CC(C)n1ncc2c3c(N)nc(N)nc3ccc21 [TCMDC-137866] | 12.93 |
| CCN1CCN(c2cc(C)c3cc(NC(=O)c4cncc(Br)c4)ccc3n2)CC1 [TCMDC-125571] | -6.09 |
| CC(=O)Nc1nc(C(=O)Nc2cccc(-c3cccc(-c4nc5ccccc5[nH]4)c3)c2)cs1 [TCMDC-137121] | -11.21 |
| COc1ccc(NC(=O)c2cccc(Br)c2)cc1N1CCN(CCCCCCCN2CCN(c3cc(NC(=O)c4cccc(Br)c4)ccc3OC)CC2)CC1 [TCMDC-139020] | 104.8 |
| Cc1cc(NC(=O)CCN2CCN(c3cccc(Cl)c3Cl)CC2)ccc1N1CCN(C(C)C)CC1 [TCMDC-136695] | 39.36 |
| O=C(Nc1ccc(C(F)(F)F)cc1)NC1CCN(c2ccnc3cc(Cl)ccc23)C1 (centres unmarked) [TCMDC-133405] | -22.97 |
| CCNc1cc(C(=O)N[C@@H](Cc2ccccc2)[C@H](O)CNC23CC4CC(CC(C4)C2)C3)cc(N2CCCCS2(=O)=O)c1 [TCMDC-135352] | 40.45 |
| O=C(NC1CC1)c1ccc(N2CCN(Cc3ccc(Cl)cc3)CC2)nc1 [TCMDC-134579] | -1.025 |
| FC(F)(F)c1ccc2[nH]c(-c3ccc(-c4ccc(CN5CCN(c6ccncc6)CC5)cc4)s3)nc2c1.O=C(O)C(F)(F)F [TCMDC-132920] | -8.718 |
| COc1ccc(NC(=O)/C=C/c2cc(Br)ccc2F)cc1OCCN(C(C)C)C(C)C [TCMDC-140668] | -43.25 |
| N#Cc1ccc(C2CCN(CC[C@H](N)Cc3ccc(Cl)s3)CC2)cc1 [TCMDC-132358] | 63.71 |
| Cc1cccc2nc(-c3ccc(-c4ccc(CN5CCCC(O)C5)cc4)s3)[nH]c12.O=C(O)C(F)(F)F (centres unmarked) [TCMDC-133827] | -10.01 |
| Cc1cc(N(C)CCN(C)C)nc(Nc2ccc(Br)cc2)n1 [TCMDC-137013] | 18.91 |
| CCC(C)(C)c1ccc(N2C(N)=NC(N)=NC2(C)C)cc1 [TCMDC-137919] | 8.342 |
| Cc1cc2c(cc1C(F)(F)F)N(C(=O)Nc1ccc(OCCN(C)C)c(C(F)(F)F)c1)CC2 [TCMDC-139850] | 18.6 |
| CC1CCCN1Cc1ccc(-c2ccc3c(=O)cc(CCc4cccc(F)c4F)n(CC(=O)N(C)Cc4ccc(-c5ccc(C(F)(F)F)cc5)cc4)c3n2)cc1 (stereo not drawn) [TCMDC-136564] | 30.5 |
